We go through twelve molecules from PubChem BioAssay (NCATS).

Results filed as inconclusive are left out. Calls of active or inactive are those of the source. Unless noted, calls come from the whole dose curve; as a rule, active = well fitted inhibition curve with a large enough effect; inconclusive = small, poorly fitted or top-dose-only effect; inactive = flat fitted curve, though single readings scatter.

Test [1] is described as follows: qHTS drug screen for cell cycle checkpoint inhibitors in PARPi-resistant BRCA-mutant ovarian cancer cell lines. (AID 1963452; calls by dose curve). The note with it: PEO1/OlaR viability, CellTiter-Glo luminescence, 96 h, stronger effect = lower value. In a few lines:
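PEO1, PEO4 and PEO1/OlaR ovarian cancer cells, 600 per well, exposed 96 h at 37C to a dilution series. Viability read by CellTiter-Glo luminescence, normalized to DMSO and empty wells; activity summarized as Z-AUC.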

Test [2] can be described thus: qHTS for identification of novel therapeutic agents for treatment of microphthalmiaassociated transcription factor (MiT) renal cell carcinoma (RCC) (AID 1963991; calls by dose curve; note: potency is the fitted concentration of half-maximal effect). The note with it: CellTiter-Glo, 48 h; for z-score: stronger effect = lower value. In a few lines:
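Three TFE3-fusion RCC cell lines (UOK109, UOK124, UOK145), 500 cells/well, were exposed to the 1912-compound MIPE 4.0 library for 48 hours at 37 C. Viability was read by CellTiter-Glo luminescence, normalised to DMSO (100%) and empty wells (0%), with 11-concentration curve fits.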
In general terms: Quantitative high-throughput screening tests each substance at several concentrations.

A short description of test [3]: qHTS profiling for inhibitors of Plasmodium falciparum proliferation (AID 504749).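 For activity, negative = inhibition: 0% = DMSO vehicle and full inhibition = artemisinin control.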 Note: nearly all actives have a fitted effect of over 60% in size. Note: potency is the fitted concentration of half-maximal effect. The note with it: P. falciparum in erythrocytes, SYBR Green DNA, 72 h, at 28.7 µM (top of the series). In a few lines: (§1)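 Three-day growth assay of blood-stage parasites in erythrocytes (0.3% parasitemia, 2.5% hematocrit) at 37 C, 5% CO2, quantified by SYBR Green DNA staining after overnight detergent lysis.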

Another test has as its system 3D7. The description is as above. The note with it: P. falciparum in erythrocytes, SYBR Green DNA, 72 h; series mostly up to 28.7 µM. The gist of the method:
as §1

In another test the test system is 7G8. Described as above. The note with it: P. falciparum in erythrocytes, SYBR Green DNA, 72 h; series mostly up to 28.7 µM. In a few lines: as §1
Another test relates to AA1029. The test is described as above. The note with it: P. falciparum in erythrocytes, SYBR Green DNA, 72 h; series mostly up to 28.7 µM. In a few lines:
as §1

The next test concerns AS120. Described as above. The note with it: P. falciparum in erythrocytes, SYBR Green DNA, 72 h; series mostly up to 28.7 µM. The gist of the method:
as §1

In the next test the test system is ATS189. The description is as above. The note with it: P. falciparum in erythrocytes, SYBR Green DNA, 72 h; series mostly up to 28.7 µM. In a few lines:
as §1

The test system of a further test is ATS95. The description is as above. The note with it: P. falciparum in erythrocytes, SYBR Green DNA, 72 h; series mostly up to 28.7 µM. The gist of the method: as §1
The next test relates to C2A. The description is as above. The note with it: P. falciparum in erythrocytes, SYBR Green DNA, 72 h; series mostly up to 28.7 µM. In a few lines: as §1
The next test concerns CP185. The test is described as above. The note with it: P. falciparum in erythrocytes, SYBR Green DNA, 72 h; series mostly up to 28.7 µM. In a few lines:
as §1

The next test concerns CP191. The description is as above. The note with it: P. falciparum in erythrocytes, SYBR Green DNA, 72 h; series mostly up to 28.7 µM. The gist of the method:
as §1

In another test the test system is CP192. The test is described as above. The note with it: P. falciparum in erythrocytes, SYBR Green DNA, 72 h; series mostly up to 28.7 µM. The gist of the method:
as §1

Another test relates to CP194. The description is as above. The note with it: P. falciparum in erythrocytes, SYBR Green DNA, 72 h; series mostly up to 28.7 µM. The gist of the method: as §1
For another test, the system named is CP201. Described as above. The note with it: P. falciparum in erythrocytes, SYBR Green DNA, 72 h; series mostly up to 28.7 µM. In a few lines:
as §1

The next test has as its system CP211. The test is described as above. The note with it: P. falciparum in erythrocytes, SYBR Green DNA, 72 h; series mostly up to 28.7 µM. The gist of the method: as §1
Another test relates to CP215. The test is described as above. The note with it: P. falciparum in erythrocytes, SYBR Green DNA, 72 h; series mostly up to 28.7 µM. The gist of the method: as §1
A further test has as its system CP217. Described as above. The note with it: P. falciparum in erythrocytes, SYBR Green DNA, 72 h; series mostly up to 28.7 µM. In a few lines:
as §1

Setting [4] is: measured here: PEO1 parental Z-AUC.
[5] abbreviates: TFE3-RCC UOK109 viability, measured here: UOK109 Z-AUC.
Setting [6] is: TFE3-RCC viability, measured here: UOK124 Z-AUC.
Setting [7] is: TFE3-RCC viability, measured here: UOK145 Z-AUC.

For the molecule `COc1ccc(Cc2ccc(NC(N)=O)cc2)cc1-c1cccc(Cl)c1`, the Z-AUC in test [1] was 0.65 (inactive); in test [1] (setting [4]), -0.098; in test [1] (measured here: PEO4 Z-AUC) it was 0.315. Besides, the z-score stood at 0.762 in test [2] (setting [5]), 0.853 in test [2] (setting [6]) and 0.582 in test [2] (setting [7]).
As for `COC1CCC(N(C(=O)C2CCC(C)CC2)c2cc(C3=CCCCC3)sc2C(=O)O)CC1` (configuration not stated), the values for the Z-AUC in [1], in test [1] (setting [4]) and in test [1] (measured here: PEO4 Z-AUC) were -0.412 (inactive), -0.941 and -0.935, respectively. In addition, the z-score in test [2] (setting [5]) was 0.459; in [2] (setting [6]), 1.37; in test [2] (setting [7]) it was 0.333.
For the molecule `CC(C)(C)COc1ccc(-n2cc(C(=O)O)cn2)cc1C#N`, the z-score is 1.01 in test [2] (setting [5]), 0.953 in [2] (setting [6]) and 0.498 in test [2] (setting [7]).
For `O=C(O)c1c(Cl)c(Cl)c(Cl)c(Cl)c1-c1c2cc(I)c(=O)c(I)c-2oc2c(I)c(O)c(I)cc12`, the Z-AUC is 0.15 (inactive) in test [1], 0.353 in test [1] (setting [4]) and 0.104 in test [1] (measured here: PEO4 Z-AUC). Further, the activity, negative = inhibition in test [3] (parasite line A) was 1.68% (inactive); in [3] (parasite line B) it was 2.35% (inactive). For the same molecule, the molecule was classed as inactive in the test with 3D7, in the test with AA1029, in the test with ATS95, in the test with C2A, in the test with CP185 and with CP201. Further, the Potency result in the test with 7G8, in the test with AS120, in the test on ATS189, with CP191, in the test on CP192 and with CP194 was “inactive” in each case. Moreover, the Potency result in the test on CP211, with CP215 and in the test on CP217 was “inactive” in each case.
Consider `CC(C)C(C)C=CC(C)C1CCC2C3=CC=C4CC(O)CCC4(C)C3CCC21C` (configuration not stated), for which the Z-AUC in test [1] is 1.48 (inactive); in [1] (setting [4]), 1.13; in test [1] (measured here: PEO4 Z-AUC), 1.32. Moreover, the z-score in [2] (setting [5]) is 0.762; in test [2] (setting [6]), 0.655; in test [2] (setting [7]) it was 1.94.
In the case of `C=C1C(=O)OC(CCCCCCCC)C1C(=O)O` (configuration not stated), the values for the Z-AUC in [1], in test [1] (setting [4]) and in [1] (measured here: PEO4 Z-AUC) were 0.778 (inactive), 0.453 and 0.342, respectively. Moreover, the values for the z-score in test [2] (setting [5]), in [2] (setting [6]) and in [2] (setting [7]) were 0.725, 0.792 and 0.524, respectively.
`Nc1ncnc2c1ncn2[C@@H]1O[C@@H](CO)[C@H](O)[C@H]1O`: the z-score in test [2] (setting [5]) is 0.834; in test [2] (setting [6]), 0.529; in [2] (setting [7]), 0.73.
For `NC[C@@H]1O[C@@H](O[C@H]2[C@@H](O)[C@H](O[C@@H]3[C@@H](O)[C@@H](N)C[C@H](N)[C@H]3O[C@H]3O[C@H](CN)[C@@H](O)[C@@H](O)[C@H]3N)O[C@H]2CO)[C@H](N)[C@@H](O)[C@@H]1O`, in that order: 1.35, 0.643 and 1.63.
On to `CC(C)(C)OC(=O)N[C@H]1CCCCCC=C[C@@H]2C[C@@]2(C(=O)NS(=O)(=O)C2CC2)NC(=O)[C@@H]2C[C@@H](OC(=O)N3Cc4cccc(F)c4C3)CN2C1=O`, for which the Z-AUC in [1] is 0.565 (inactive); in test [1] (setting [4]) it was 0.658; in [1] (measured here: PEO4 Z-AUC), 1.2. For the same molecule, the z-score in test [2] (setting [5]) stood at 0.6; in test [2] (setting [6]), 0.826; in [2] (setting [7]), 2.04.
`COc1cc(N2CCC(N3CCN(C)CC3)CC2)ccc1Nc1ncc(Cl)c(Nc2ccccc2S(=O)(=O)C(C)C)n1`: the Z-AUC was -0.172 (inactive) in test [1], -0.594 in test [1] (setting [4]) and -0.618 in test [1] (measured here: PEO4 Z-AUC). For the same molecule, the Potency in [2] (TFE3-RCC UOK109 viability, active = Z-AUC below -0.8 in all three lines) is 14.8 µM (active). For the same molecule, the figures for the z-score in [2] (setting [5]), in test [2] (setting [6]) and in test [2] (setting [7]) were -1.55, -1.62 and -1.41, respectively.
Take `CC(=O)O[C@]1(C(C)=O)CC[C@H]2[C@@H]3C=C(Cl)C4=CC(=O)[C@@H]5C[C@@H]5[C@]4(C)[C@H]3CC[C@@]21C`: the Z-AUC in test [1] is 0.151 (inactive); in [1] (setting [4]), 0.0304; in test [1] (measured here: PEO4 Z-AUC) it was 0.0664. Further, the Potency with 7G8 is 11.2 µM (active). Also, the Potency entry in the test on ATS189 was “inactive”. For the same molecule, the result in the test with CP185 was inactive.
On to `CC(=O)N[C@@H](CS)C(=O)O`, for which the figures for the Z-AUC in [1], in test [1] (setting [4]) and in [1] (measured here: PEO4 Z-AUC) were 0.621 (inactive), 0.869 and 0.504, respectively. For the same molecule, the activity, negative = inhibition in [3] (parasite line A) is -3.7% (inactive); in [3] (parasite line B), 16.4% (inactive). Further, the result in the test on 3D7, in the test with AA1029, in the test with ATS95, in the test on C2A, in the test with CP185 and in the test on CP201 was inactive. In addition, the Potency entry with 7G8, with AS120, in the test with ATS189, with CP191, in the test on CP192 and with CP194 was “inactive” in each case. Also, the Potency entry in the test with CP211, in the test with CP215 and in the test with CP217 was “inactive” throughout.
